RecA intein inh: blocks M. tuberculosis RecA intein splicing | cell-free RecA intein splicing, fluorescence | inhibition, % (no concentration beside the values) | 290,000 compounds, 0.75% hits; in the data active = inhibition above about 30%;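 also: 0% = vehicle wells and 100% = reference inhibitor control wells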
Mtb BioA inh: inhibitors of Mycobacterium tuberculosis BioA enzyme. purified M. tuberculosis BioA enzyme, plate reader. inhibition, % at 9.99 µM. 360,000 compounds, 0.096% hits. AID 602481; in the data active = inhibition above about 40%
TcdB inh: blocks C. difficile toxin B glycohydrolase activity; TcdB glycohydrolase enzymatic assay, plate reader; inhibition, % at 9.99 µM; 350,000 compounds, 0.24% hits; in the data active = inhibition above about 10%
Rv3671c protease: inhibitors of M. tuberculosis serine protease Rv3671c | P9WHR9 | inhibition, % at 5.96 µM | 320,000 compounds, 0.048% hits; in the data active = inhibition above about 38%;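 also: extracellular domain of Rv3671c used as enzyme; 0% = enzyme with DMSO and 100% = no enzyme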
UGM FP inh: Mtb UDP-galactopyranose mutase inhibition; P9WIQ1; purified UGM, fluorescence polarization probe displacement; inhibition, % at 10 µM; 320,000 compounds, 0.06% hits; in the data active = inhibition above about 10%, passing the limit was not always enough
Target sequence (P9WIQ1 whole entry, looked up): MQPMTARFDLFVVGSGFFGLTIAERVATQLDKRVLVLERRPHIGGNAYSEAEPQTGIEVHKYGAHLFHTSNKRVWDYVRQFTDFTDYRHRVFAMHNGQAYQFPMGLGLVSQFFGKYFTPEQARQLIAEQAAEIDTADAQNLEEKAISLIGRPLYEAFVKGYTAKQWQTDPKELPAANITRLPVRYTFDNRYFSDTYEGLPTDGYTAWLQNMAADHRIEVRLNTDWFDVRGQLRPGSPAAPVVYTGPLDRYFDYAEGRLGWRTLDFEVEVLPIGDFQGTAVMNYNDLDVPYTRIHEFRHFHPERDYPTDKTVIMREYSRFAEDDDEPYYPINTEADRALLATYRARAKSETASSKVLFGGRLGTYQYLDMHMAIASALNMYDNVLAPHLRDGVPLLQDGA
FadD28 binding: inhibitors of Mycobacterium tuberculosis FadD28 bisubstrate binding. 360,000 compounds, 0.22% hits. inhibition, % at 12.5 µM. FadD28 bisubstrate probe binding, fluorescence polarization. AID 588549; in the data active = inhibition above about 8.5%, passing the limit was not always enough
GFP chromophore: counter-screen GFP chromophore formation inhibition | shares compounds with RecA intein inh | EC50, µM | cell-free GFP chromophore formation, fluorescence | 2,100 compounds, 83% hits; call rule not given here
* hit, by the source's call; u = inconclusive; x = not tested or not shown. A selection: hits, their analogues and other compounds. The true share with any hit is near 0.97%.

SMILES	RecA intein inh	Mtb BioA inh	TcdB inh	Rv3671c protease	UGM FP inh	FadD28 binding	GFP chromophore
CCCc1ccc(/C=C2\C(=O)c3ccccc3C(O)=C2C(=O)OCC)cc1	36*	x	x	-28	-2	x	10*
COc1ccc(-c2cc(C(F)(F)F)nc(S(C)(=O)=O)n2)cc1	72*	x	x	-9	-1	-8	14*
CCCNC(=O)[C@@H]1[C@@H](CO)[C@@H]2Cn3c(ccc(-c4ccccc4F)c3=O)[C@@H]2N1C	x	x	0	x	x	x	x
CN(C)CC(=O)N1CC2(C1)[C@H](c1ccccc1)[C@H](CO)N2C(=O)C1CCC1	x	x	-1	x	x	x	x
COC(=O)c1sc(-c2ccccc2)cc1NC(C)=O	-2	x	0	-3	3	-1	x
CC1=NNC(=O)C1Cc1ccccc1C (stereo unspecified)	95*	-2	1	-2	1	0	0.74*
CO[C@H]1CN(C)C(=O)c2ccc(NS(=O)(=O)c3ccccc3F)cc2OC[C@H](C)NC[C@H]1C	x	-3	x	x	x	x	x
Cc1ccc(-c2ccc3c(c2)O[C@@H](CN(C)C(=O)Nc2ccccc2)[C@@H](C)CN([C@@H](C)CO)S3(=O)=O)cc1	x	-2	x	x	x	x	x
Cc1ccc(S(=O)(=O)c2c(N)n(CCC(C)C)c3nc4ccccc4nc23)cc1	85*	-2	x	-49	0	1	11*
Cc1ccc(-c2ccc(/C=N/N=C3/NC(=O)C(CC(=O)O)S3)o2)c([N+](=O)[O-])c1 (stereo unspecified)	48*	x	x	-59	2	1	34*
O=C(NNC(=O)c1ccc2ccccc2c1O)c1ccccc1Cl	35*	x	x	-4	3	-2	>38
CC(Oc1ccc(F)cc1)C(=O)Oc1ccc(N(C)S(=O)(=O)c2ccccc2)cc1 (stereo unspecified)	39*	-1	1	15	-2	1	>38
CCCNC(=O)N1CC2(CN(S(=O)(=O)CC)C2)c2c(n(C)c3cc(OC)ccc23)[C@@H]1CO	x	x	0	x	x	x	x
COc1ccc(-c2ccc(C3[C@H]4CNC[C@@H]3N4S(=O)(=O)c3ccc(OC)cc3)cc2)cc1 (stereo partly specified)	x	x	0	x	x	x	x
CO[C@H]1CN(C)C(=O)c2ccc(NC(=O)Cc3ccccc3)cc2OC[C@@H](C)N(C)C[C@H]1C	x	0	1	x	x	x	x
COc1ccc(C(c2c(C)[nH][nH]c2=O)c2c(C)[nH][nH]c2=O)cc1Br	98*	0	-1	-7	0	-1	0.59*
CC(C)(C)C(=O)Cn1ncc(Cl)c(Cl)c1=O	6	x	0	x	x	0	x
O=C(NC1CCCc2c1cnn2-c1cc(F)cc(F)c1)c1cc[n+]([O-])cc1 (stereo unspecified)	-1	0	1	-3	-1	0	x
CO[C@@H]1CN(C)C(=O)c2ccc(NC(=O)c3ccc4c(c3)OCO4)cc2OC[C@H](C)N(CC2CC2)C[C@@H]1C	x	1	-1	x	x	x	x
NS(=O)(=O)c1cccc(NC(=S)NCc2ccc3c(c2)OCO3)c1	-1	0	2	4	0	1	x
COc1ccc(O)c(C(c2c(C)[nH][nH]c2=O)c2c(C)[nH][nH]c2=O)c1	92*	x	-2	-27	0	-2	3.8*
CC(=O)N1CCC2(CC1)C(C#N)=C(N)Oc1n[nH]c(C)c12	79*	2	x	-2	-3	-1	15*
COc1ccc(C(=O)/C=C2\C(=O)Nc3ccc(Br)cc32)cc1	x	x	0	x	x	-6	x
CN1C(=O)c2cc(NC(=O)c3ccc(F)c(F)c3)ccc2OC[C@H]2O[C@@H](CC(=O)N[C@@H]3CCN(Cc4ccccc4)C3)CC[C@@H]21	x	0	1	x	x	x	x
Cc1ccc(NC2=C/C(=N\S(=O)(=O)c3cccs3)c3ccccc3C2=O)c(C)c1	41*	-3	x	-117	-3	-1	0.31*
SMILES	RecA intein inh	Mtb BioA inh	TcdB inh	Rv3671c protease	UGM FP inh	FadD28 binding	GFP chromophore
COc1ccc2c3c([nH]c2c1)[C@@H](CO)N(Cc1nccs1)CC31CCN(C(=O)C2CCOCC2)CC1	x	x	0	x	x	x	x
O=C(OCn1ncc(Cl)c(Cl)c1=O)c1ccc(F)cc1	75*	x	x	-12	1	x	8.1*
O=C(O)CC/C(=C\c1ccc(N2CCCC2)c([N+](=O)[O-])c1)c1nc2ccccc2s1	7	x	2	3	0	u	x
CC(=O)N(C)C[C@@H]1Oc2ncc(-c3cncnc3)cc2C(=O)N([C@@H](C)CO)C[C@H]1C	x	-1	0	x	x	x	x
C=CCOC(=O)C1=C(C)NC(=O)NC1c1ccc(OC(=O)c2ccco2)c(OC)c1 (stereo unspecified)	31*	-1	x	-10	2	1	>38
COCC(=O)N1C[C@@H](C)[C@@H](OC)CN(C)C(=O)c2cc(NC(=O)c3ccc(OC)cc3)ccc2OC[C@@H]1C	x	0	1	x	x	x	x
CC(C)N(c1ccccc1)c1ccc(NC(=O)CCl)cc1	51*	1	1	4	-1	0	8.7*
COc1cccc(-c2ccc3c(c2)[C@H]2[C@H](CCN2C(=O)NC2CCCCC2)[C@@H](CO)N3C)c1	x	x	1	x	x	x	x
COc1ccc2c3c([nH]c2c1)[C@@H](CO)N(Cc1cccnc1)CC31CN(C(=O)CN(C)C)C1	x	x	-1	x	x	x	x
C[C@@H]1CN([C@@H](C)CO)C(=O)Cc2cc(NC(=O)Cc3ccccc3)ccc2O[C@H]1CN(C)Cc1ccccc1	x	0	-3	x	x	x	x
O=C1C(Cc2ccccc2)Nc2ncnc(N3CCc4ccccc4C3)c2N1Cc1ccc(Cl)cc1 (stereo unspecified)	33*	-2	x	-32	1	-5	>38
O=C(O)c1cccc(NC2=C(n3nnc4ccccc43)C(=O)c3ccccc3C2=O)c1	78*	x	0	-52	2	-4	1.9*
COCC(C)NC(=O)CCS(=O)(=O)c1nc(-c2ccc(OC)cc2)cc(C(F)(F)F)n1 (stereo unspecified)	33*	0	x	-4	-2	-7	35*
CN1C(=O)c2cc(NC(=O)c3cccs3)ccc2OC[C@@H]2O[C@H](CC(=O)N3CCCCC3)CC[C@@H]21	x	2	x	x	x	x	x
COC(=O)Cc1[nH]nc2c1C(c1c[nH]c3ccccc13)C(C#N)=C(N)O2 (stereo unspecified)	86*	-2	x	-6	1	-5	>38
O=c1[nH]c(CCl)nc2cc(-c3ccc(F)cc3)sc12	36*	-1	0	-20	1	-4	31*
Cc1n[nH]c(C)c1CCN(C)C(=O)C1CCC(=O)N(CC2CCCCC2)C1 (stereo unspecified)	x	-1	2	7	1	-3	x
Cc1ccc(-n2nnc3c(SCC(=O)NCC4CCCO4)ncnc32)cc1 (stereo unspecified)	40*	x	x	9	-1	-2	>38
Cn1c(SCC(=O)NCC2CCCO2)ncc(C(=O)Nc2ccc(Cl)cc2)c1=O (stereo unspecified)	54*	-1	1	4	-1	-2	>38
O=C(Nc1ccc(Cl)c(Cl)c1)N[C@H]1CC[C@H](CCn2cc(C3CCCCC3)nn2)O[C@@H]1CO	x	2	0	x	x	x	x
